{"source": "PubChem BioAssay AID504652", "about": "(National Center for Advancing Translational Sciences (NCATS), 2011)", "note": "Out of some 360,000 compounds screened, about 11,000 (3.1%) were called active. The list comes from a sample in which actives are over-represented; it also holds similar structures and randomly drawn compounds. Values without a mark were called inactive. No stated cut-off is given here; in the data, active means activity change below about -30%; inactive means the rest. On the % scale 0 is the no-effect control and ±100 the full control effect.", "data": [{"biological_target": "D(1A) dopamine receptor (Homo sapiens) (UniProt P21728)", "sequence (P21728 whole entry, looked up)": "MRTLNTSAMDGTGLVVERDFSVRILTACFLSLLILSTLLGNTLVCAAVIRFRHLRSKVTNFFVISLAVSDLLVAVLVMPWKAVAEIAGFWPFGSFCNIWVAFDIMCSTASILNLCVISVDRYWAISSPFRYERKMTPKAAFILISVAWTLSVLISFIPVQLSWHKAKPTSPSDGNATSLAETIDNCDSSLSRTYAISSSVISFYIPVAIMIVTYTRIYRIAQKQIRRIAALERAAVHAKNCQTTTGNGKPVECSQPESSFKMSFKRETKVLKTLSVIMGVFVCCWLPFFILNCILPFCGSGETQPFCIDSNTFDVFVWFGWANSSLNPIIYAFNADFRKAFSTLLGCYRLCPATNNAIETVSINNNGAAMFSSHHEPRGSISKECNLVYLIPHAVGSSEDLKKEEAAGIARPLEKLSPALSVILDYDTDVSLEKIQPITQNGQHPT", "test": "Antagonist of Human D 1 Dopamine Receptor: qHTS", "details": "HEK293 TREx D1 cells, calcium flux, dopamine EC80; at 10 µM; active compounds read low", "outline": "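Cells carrying a force-coupled, tetracycline-inducible human D1 receptor report calcium flux. Each well gets a 10 s baseline, compound with 180 s monitoring, then an EC80 dopamine stimulus with a second 180 s kinetic read.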", "values": [{"smiles": "NS(=O)(=O)c1ccc(CNC(=O)c2cnccn2)cc1", "activity change, negative = inhibition": "9.99%"}, {"smiles": "Cc1ccc(C(=O)Nc2sc(Cc3ccc4c(c3)OCO4)c(C)c2C(N)=O)cc1", "activity change, negative = inhibition": "17.9%"}, {"smiles": "C=C1c2cc(CC)ccc2NC(=O)N1c1ccc(C)cc1", "activity change, negative = inhibition": "-37.2% (active)"}, {"smiles": "COc1ccc(NC(=O)C(c2ccccc2)N2Cc3ccccc3C2=O)cc1", "note": "(stereo not given)", "activity change, negative = inhibition": "-6.94%"}, {"smiles": "COCCNCCOCCOc1cccc(OC)c1", "activity change, negative = inhibition": "12.6%"}, {"smiles": "CCOc1ccc(Br)cc1CSC(=N)N", "activity change, negative = inhibition": "2.93%"}, {"smiles": "CC(=O)c1cccc(Nc2ccc3cc(S(=O)(=O)N4CCC(C)CC4)ccc3n2)c1", "activity change, negative = inhibition": "13.5%"}, {"smiles": "COc1cc(OC)cc(C(=O)NCCSCc2ccco2)c1", "activity change, negative = inhibition": "4.54%"}, {"smiles": "Cc1cc(C)cc(NC(=O)CSc2nc3nccnc3c(=O)n2CCc2c[nH]c3ccccc23)c1", "activity change, negative = inhibition": "1.93%"}, {"smiles": "O=C(NC1CCN(Cc2ccccc2)CC1)c1ccc(Cn2c(=O)c3ccccc3n(Cc3cccc(F)c3)c2=O)cc1", "activity change, negative = inhibition": "2.59%"}, {"smiles": "CCc1ccc(CNCc2c(C(=O)O)n(Cc3ccc(F)cc3Cl)c3cc(OC)ccc23)cc1", "activity change, negative = inhibition": "6.05%"}, {"smiles": "COc1ccc(-c2nc3c(c(SCC(=O)Nc4ccc(C(=O)O)cc4)n2)Cc2ccccc2O3)cc1", "activity change, negative = inhibition": "-4.63%"}, {"smiles": "CCOC(=O)c1ccc(NC(=O)C2CC(=O)Nc3nc4ccccc4n32)cc1", "note": "(stereo not given)", "activity change, negative = inhibition": "2.09%"}, {"smiles": "O=C(Nc1cc(C(F)(F)F)ccc1Cl)c1ccc2c(c1)CCN2S(=O)(=O)c1ccccc1", "activity change, negative = inhibition": "3.06%"}, {"smiles": "Cc1noc2ncnc(NCc3ccccc3Cl)c12", "activity change, negative = inhibition": "-4.33%"}, {"smiles": "CCC1(C)CC(=O)c2c(ccc3oc(C(=O)Nc4ccc(C(C)=O)cc4)c(C)c23)O1", "note": "(stereo not given)", "activity change, negative = inhibition": "-2.38%"}, {"smiles": "CC(C)(C)n1nc2c(c1NC(=O)c1cc3ccccc3o1)CSC2", "activity change, negative = inhibition": "6.7%"}, {"smiles": "Cc1ccc2nc(NC3=NCN(CCc4ccccc4)CN3)nc(C)c2c1", "activity change, negative = inhibition": "8.22%"}, {"smiles": "COc1cccc(NC(=S)C(C#N)=C2N(C)c3ccccc3N2C)c1", "activity change, negative = inhibition": "0.557%"}, {"smiles": "CC1Cc2ccccc2N1C(=O)CSc1nnc(-c2ccc(S(=O)(=O)N3CCCC3)cc2)n1C", "note": "(stereo not given)", "activity change, negative = inhibition": "-5.59%"}, {"smiles": "C=CCN1C(=NC(=O)COc2ccccc2)SC2CS(=O)(=O)CC21", "note": "(stereo not given)", "activity change, negative = inhibition": "5.52%"}, {"smiles": "O=C(CCNS(=O)(=O)c1ccccc1)NCCCc1ccccc1", "activity change, negative = inhibition": "-0.746%"}, {"smiles": "CCOc1ccccc1CNS(=O)(=O)c1cc(-c2cc(C)no2)ccc1C", "activity change, negative = inhibition": "50.5%"}, {"smiles": "N#Cc1nc(COc2ccc(Cl)cc2)oc1N1CCCC1", "activity change, negative = inhibition": "-31.6% (active)"}, {"smiles": "CCN(CC)S(=O)(=O)c1ccc(C(=O)N=c2sc3cccc(OC)c3n2C)cc1", "activity change, negative = inhibition": "-7.05%"}, {"smiles": "O=C(COc1ccc(Cl)cc1)NCc1nnc(SCC(=O)NCC2CCCO2)o1", "note": "(stereo not given)", "activity change, negative = inhibition": "-31.2% (active)"}, {"smiles": "COc1ccc(NC(=O)CSc2nnc(-c3cccs3)n2Cc2ccco2)cc1OC", "activity change, negative = inhibition": "8.42%"}, {"smiles": "CC(C)n1ncc2c(C(=O)Nc3ccc(CC#N)cc3)cc(C3CC3)nc21", "activity change, negative = inhibition": "-2.28%"}, {"smiles": "COc1ccc(OC)c(-n2nnc(-c3nc(-c4cc(OC)c(OC)c(OC)c4)no3)c2C)c1", "activity change, negative = inhibition": "-6.72%"}, {"smiles": "COCCn1c(=O)[nH]c(=O)c2cc(C(=O)c3cc(OC)ccc3O)cnc21", "activity change, negative = inhibition": "12.3%"}, {"smiles": "Cn1c(=O)n(Cc2c(F)cccc2Cl)c(=O)c2c1nc1n2CCN1c1ccc(F)cc1", "activity change, negative = inhibition": "-4.11%"}, {"smiles": "COc1cccc2cc(-c3nc(Cl)c4c5c(sc4n3)CC(C)CC5)c(=O)oc12", "note": "(stereo not given)", "activity change, negative = inhibition": "7.27%"}, {"smiles": "CSc1ncccc1C(=O)NCc1ccccc1Cl", "activity change, negative = inhibition": "-34.3% (active)"}, {"smiles": "CCC1=Nc2cc(C(=O)NCCCN3CCOCC3)ccc2Sc2ccc(Br)cc21", "activity change, negative = inhibition": "11%"}, {"smiles": "COc1ccc(CNC(=O)c2cc3c(=O)[nH]c4ccccc4c3s2)cc1", "activity change, negative = inhibition": "-33.6% (active)"}, {"smiles": "CCCc1cc(C(=O)Nc2ccc(Cl)cn2)cs1", "activity change, negative = inhibition": "11%"}, {"smiles": "O=[N+]([O-])/C=C/c1ccc2c(ccn2Cc2ccccc2)c1", "activity change, negative = inhibition": "-37.9% (active)"}, {"smiles": "O=C(Cc1ccc(-n2c(=O)[nH]c3ccccc3c2=O)cc1)N1CCN(c2cccc(Cl)c2)CC1", "activity change, negative = inhibition": "-8.8%"}, {"smiles": "COc1cc2[nH]c(=O)n(Cc3ccc(C(=O)NCc4ccc(C)cc4)cc3)c(=O)c2cc1OC", "activity change, negative = inhibition": "1.6%"}, {"smiles": "O=C(NC(=O)c1cc(OCC(F)(F)F)ccc1OCC(F)(F)F)Nc1ccccc1", "activity change, negative = inhibition": "-35% (active)"}, {"smiles": "COc1ccccc1-c1noc(-c2ccc(NCc3ccccc3)c([N+](=O)[O-])c2)n1", "activity change, negative = inhibition": "4.22%"}, {"smiles": "CCCCN(C)S(=O)(=O)c1ccc(C(=O)Nc2sc3c(c2C(N)=O)CC(C)(C)NC3(C)C)cc1", "activity change, negative = inhibition": "18.5%"}, {"smiles": "CCOC(=O)c1c(C)oc2ccc(N(C(=O)c3ccncc3)S(=O)(=O)c3ccc(CC)cc3)cc12", "activity change, negative = inhibition": "-12.9%"}, {"smiles": "CC(C)CC(=O)N=C1SC2CS(=O)(=O)CC2N1CCc1ccccc1", "note": "(stereo not given)", "activity change, negative = inhibition": "4.43%"}, {"smiles": "Cc1ccc(Cl)cc1NC(=O)CSc1nc2ccccc2nc1Cc1ccccc1", "activity change, negative = inhibition": "3.51%"}]}]}
